Assay outcomes (PubChem BioAssay)
The list is not random: actives were taken first. Their share in the collection is about 4.6%.
D1 agonist – human D1 receptor agonism; P21728; HEK293 T-REx D1 cells, calcium flux, agonist mode; activation, % at 2 µM; 360,000 compounds, 1% hits
Target sequence (P21728 whole entry, looked up): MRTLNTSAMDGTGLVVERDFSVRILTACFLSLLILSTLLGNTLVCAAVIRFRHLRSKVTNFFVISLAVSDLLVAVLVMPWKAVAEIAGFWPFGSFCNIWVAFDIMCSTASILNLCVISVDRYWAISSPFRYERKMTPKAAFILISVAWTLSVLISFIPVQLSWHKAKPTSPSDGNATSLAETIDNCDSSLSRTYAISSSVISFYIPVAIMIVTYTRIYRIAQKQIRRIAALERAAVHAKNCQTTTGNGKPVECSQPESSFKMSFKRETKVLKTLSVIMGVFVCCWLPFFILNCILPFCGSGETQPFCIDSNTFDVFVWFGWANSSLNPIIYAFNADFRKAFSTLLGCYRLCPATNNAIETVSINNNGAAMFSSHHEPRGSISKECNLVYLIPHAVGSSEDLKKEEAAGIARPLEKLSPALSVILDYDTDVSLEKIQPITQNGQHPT
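Agonism was scored from calcium flux recorded over 180 s (1 read/s) after pintool compound addition, following a 10-cycle baseline. Cells were inducible force-coupled HEK293 TREx D1, plated overnight at 30 C and loaded with no-wash calcium dye.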
D1 antag – human D1 dopamine receptor antagonism | 360,000 compounds, 3.2% hits | HEK293 TREx D1 cells, calcium flux, dopamine EC80; hits give low values | AID 504652 | activity change, negative = inhibition, % at 10 µM | P21728; in the data active = activity change below about -30%
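Tetracycline-induced HEK293 Trex D1 cells, force-coupled to calcium, dye-loaded; compounds added and read 180 s, then EC80 dopamine added and calcium flux tracked kinetically another 180 s.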
TRHR PAM – allosterically enhances the human TRH receptor | P34981 | TRHR cells, fluo-8 calcium fluorescence, EC20 TRH enhancement | enhancement, % at 2 µM | 360,000 compounds, 0.66% hits | AID 493056; in the data active = enhancement above about 30%
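Enhancer read-out: after compound pinning and an initial kinetic agonist-mode read, an EC20 of TRH (10 nM final) was injected and fluo-8 calcium signal (Ex 480/Em 530) followed at 1 s/cycle for 100 cycles in TRHR-expressing cells.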
D1 PAM – enhances dopamine response at the human D1 receptor; potentiation, % at 10 µM; 360,000 compounds, 0.036% hits; AID 504651; P21728; HEK293 TREx D1 cells, calcium flux, dopamine EC20 potentiation; in the data active = potentiation above about 30%
TRHR ag – agonists of human TRH receptor; TRHR cells, calcium flux fluo-8, FDSS agonist mode; activation, % at 2 µM; 360,000 compounds, 0.18% hits; AID 493084
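Steps: seed TRHR cells overnight; add fluo-8 no-wash Ca dye, RT 30 min–1.5 h; record 10 s baseline; pin-transfer compounds; monitor fluorescence 1 cycle/s for the agonist window. Calcium increases flag candidate agonists.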
Numbers stand for hits. Cut-off read from the data, not from the text of the source, unless noted: active = activation above about 30%; inactive = the rest.

What do the screens show for `COc1ccc(-c2cc(C(F)(F)F)n3nc(C(=O)Nc4cccc(C(F)(F)F)c4)c(Br)c3n2)cc1`?
D1 agonist: inactive; D1 antag: inactive; TRHR PAM: inactive; D1 PAM: inactive; TRHR ag: inactive

Results for Cc1cn(CC2COC(C)(C)O2)c(=O)[nH]c1=O (stereo not given) ?
D1 agonist: inactive; D1 antag: -30; TRHR PAM: inactive; D1 PAM: inactive; TRHR ag: inactive

What do the screens show for `CCOc1ccc(C(=O)CC(NCc2cccs2)C(=O)O)cc1` (stereo not given)?
D1 agonist: inactive; D1 antag: -30; TRHR PAM: inactive; D1 PAM: inactive; TRHR ag: inactive

How did COc1cccc2sc(NC(=O)c3ccc(S(=O)(=O)N4CCC(C)CC4)cc3)nc12 do in these assays?
D1 agonist: inactive; D1 antag: inactive; TRHR PAM: inactive; D1 PAM: inactive; TRHR ag: inactive

How did Cc1ccccc1CC(=O)OCC(=O)Nc1ccc(C)c(S(=O)(=O)N2CCCCC2)c1 do in these assays?
D1 agonist: 79; D1 antag: -35; TRHR PAM: inactive; TRHR ag: inactive

How did O=C(CNS(=O)(=O)c1ccccc1Br)OCC(=O)N1CCc2ccccc21 do in these assays?
D1 agonist: inactive; D1 antag: -56.6; TRHR PAM: inactive; D1 PAM: inactive; TRHR ag: inactive

What do the screens show for `O=C(O)c1ccc(/C=N/NC(=O)C(O)(c2ccccc2)c2ccccc2)cc1`?
D1 agonist: inactive; D1 antag: -32; TRHR PAM: inactive; D1 PAM: inactive; TRHR ag: inactive

What do the screens show for `Cc1ccc(CNC(=O)CCc2c(C)nc3nc(C)nn3c2C)cc1`?
D1 agonist: inactive; D1 antag: inactive; TRHR PAM: inactive; D1 PAM: inactive; TRHR ag: inactive

How did Cc1ccc(N(CC(=O)NCCSCc2ccco2)S(=O)(=O)c2ccc(C)cc2)cc1 do in these assays?
D1 agonist: inactive; D1 antag: -38; TRHR PAM: inactive; D1 PAM: inactive; TRHR ag: inactive

What do the screens show for `CCC(=O)OC1=C(C(C)=O)N(Cc2ccccc2)S(=O)(=O)c2ccccc21`?
D1 agonist: inactive; D1 antag: inactive; TRHR PAM: inactive; D1 PAM: inactive; TRHR ag: inactive

What do the screens show for `O=C(Nc1ccc2nc3n(c(=O)c2c1)CCCCC3)c1c(F)ccc([N+](=O)[O-])c1F`?
D1 agonist: inactive; D1 antag: -42; TRHR PAM: inactive; D1 PAM: inactive; TRHR ag: inactive

How did COc1ccc(-n2ccnc2SCC(=O)Nc2ccccc2)cc1 do in these assays?
D1 agonist: inactive; D1 antag: inactive; TRHR PAM: inactive; D1 PAM: inactive; TRHR ag: inactive

How did COc1cc(/C=N/NC(=O)C23CC4CC(CC(C4)C2)C3)cc(Br)c1O do in these assays?
D1 agonist: inactive; D1 antag: inactive; TRHR PAM: inactive; D1 PAM: inactive; TRHR ag: inactive

Results for CCc1nc2ccc(C(=O)Nc3nnc(C)s3)cc2nc1CC ?
D1 agonist: inactive; D1 antag: -42; TRHR PAM: inactive; D1 PAM: inactive; TRHR ag: inactive

Results for COC(=O)c1ccc(Cn2c(SCc3cccc(C)c3)nc3ccncc32)cc1 ?
D1 agonist: 52.1; D1 antag: -32.5; TRHR PAM: inactive; D1 PAM: inactive; TRHR ag: inactive

How did COc1cccc(NC(=O)CCc2c(C)nc3ncnn3c2C)c1 do in these assays?
D1 agonist: inactive; D1 antag: inactive; TRHR PAM: inactive; D1 PAM: inactive; TRHR ag: inactive

How did O=C(c1cccc(N2C(=O)c3ccccc3C2=O)c1)N1CCCCCC1 do in these assays?
D1 agonist: inactive; D1 antag: inactive; TRHR PAM: inactive; D1 PAM: inactive; TRHR ag: inactive

What do the screens show for `CCCCC(=O)NNC(=S)NC(=O)c1ccc(C)cc1`?
D1 agonist: 60.4; D1 antag: inactive; TRHR PAM: inactive; D1 PAM: inactive; TRHR ag: inactive

How did CCCN1CCCc2ccccc21 do in these assays?
D1 agonist: inactive; D1 antag: -31; TRHR PAM: inactive; D1 PAM: inactive; TRHR ag: inactive

What do the screens show for `CC(C)c1ccccc1NC(=O)CSc1nnc(COc2ccccc2)o1`?
D1 agonist: inactive; D1 antag: inactive; TRHR PAM: inactive; D1 PAM: inactive; TRHR ag: inactive

Results for C/C(=N\OCC(=O)OCC(=O)N(Cc1ccccc1)C(C)(C)C)c1ccc2c(c1)OCO2 ?
D1 agonist: inactive; D1 antag: -36; TRHR PAM: inactive; D1 PAM: inactive; TRHR ag: inactive

What do the screens show for `O=C(c1ccc2c(c1)OCO2)N1CCC(Cc2ccccc2)CC1`?
D1 agonist: inactive; D1 antag: -40.3; TRHR PAM: inactive; D1 PAM: inactive; TRHR ag: inactive

How did CCN(CC)C(=O)CSc1nc2cc3c(cc2c(=O)n1Cc1ccc(C(=O)NCCc2ccc(OC)c(OC)c2)cc1)OCO3 do in these assays?
D1 agonist: inactive; D1 antag: inactive; TRHR PAM: inactive; D1 PAM: inactive; TRHR ag: inactive

How did CC(=O)N1c2ccc(S(=O)(=O)N3CCCCCC3)cc2CC1C(=O)NCc1cccc(C)c1 (stereo not given) do in these assays?
D1 agonist: inactive; D1 antag: inactive; TRHR PAM: inactive; D1 PAM: inactive; TRHR ag: inactive

Results for Cc1ccc(/C=[N+](\[O-])c2ccc(N(C)C)cc2)c2nsnc12 ?
D1 agonist: 37; D1 antag: inactive; TRHR PAM: inactive; D1 PAM: inactive; TRHR ag: inactive

What do the screens show for `CC1(C)N([O-])C2=C(c3ccccc3C2=O)[N+](=O)C1(C)C`?
D1 agonist: inactive; D1 antag: -32; TRHR PAM: inactive; D1 PAM: inactive; TRHR ag: inactive

What do the screens show for `COc1ccc(C2NC(=O)C(C#N)=C(S)N2c2cccc(C)c2)cc1OC` (stereo not given)?
D1 agonist: inactive; D1 antag: -61.4; TRHR PAM: inactive; D1 PAM: inactive; TRHR ag: inactive

What do the screens show for `Cn1cc(CN2CCN(CCO)CC2)c(-c2ccc(Oc3ccccc3)cc2)n1`?
D1 agonist: inactive; D1 antag: inactive; TRHR PAM: inactive; D1 PAM: inactive; TRHR ag: inactive

How did Cc1ccc(-c2nc3ncccc3o2)cc1NC(=O)c1ccccc1Br do in these assays?
D1 agonist: inactive; D1 antag: inactive; TRHR PAM: inactive; D1 PAM: inactive; TRHR ag: inactive

What do the screens show for `Cc1cc(NS(=O)(=O)c2ccc(Nc3nc(-c4ccc(C)c(C)c4)cs3)cc2)no1`?
D1 agonist: 68.0; D1 antag: inactive; TRHR PAM: inactive; D1 PAM: inactive; TRHR ag: inactive

What do the screens show for `Fc1cccc(Nc2ncnc3c2cnn3-c2ccccc2)c1`?
D1 agonist: inactive; D1 antag: inactive; TRHR PAM: inactive; D1 PAM: inactive; TRHR ag: inactive
